Measured values from ChEMBL document CHEMBL4513216, “Probing the Open Global Health Chemical Diversity Library for Multistage-Active Starting Points for Next-Generation Antimalarials” (ACS Infect Dis, 2020).
Screen size: about 69,000 compounds; about 8,600 (12%) showed an effect of 50% or more. Many of the other results were omitted from the sample, so strong results are more common in it than they were.

The compounds below were run on Plasmodium berghei (assay: Screen against P. berghei liver stage (PbLuc), transformed with Luciferase, at 10uM). Details: tested at 10 uM.
Type: functional, HepG2

Going from `Cc1cnnn1Cc1nnn2c1CN(Cc1cccs1)CCC2` to `Cc1cc(CN2CCN(c3ccc4nncn4n3)CC2)no1`, the INHIBITION falls from 45.8% to 26.5%.

Compared with `CN(Cc1ccco1)C(=O)Nc1ccc(=O)n(C)c1`, `CN(Cc1ccco1)C(=O)c1ccc(=O)n(C)c1` is lower in INHIBITION: 60.1% for the first, 55.4% for the second.

Going from `COc1ccc(NC(=O)N(C)Cc2ccco2)cn1` to `Cc1occc1CN(C)C(=O)Nc1ccc(=O)n(C)c1`, the INHIBITION rises from 0.705% to 44.3%.

First: Cn1cc(C(=O)N(Cc2ccco2)Cc2cccs2)ccc1=O
Second: CCN(Cc1cccs1)C(=O)c1ccc(=O)n(C)c1
The INHIBITION of the first is higher: 34% for the first, 28.7% for the second.

First: CN(Cc1cccs1)C(=O)c1ccc(=O)n(C)c1
Second: COCCN(Cc1cccs1)C(=O)c1ccc(=O)n(C)c1
The INHIBITION of the first is higher: 53.3% for the first, -7.66% for the second.

Going from `CN(Cc1ccc2c(c1)OCO2)C(=O)c1ccc(=O)n(C)c1` to `CN(Cc1ccco1)C(=O)c1cccc(N2CCCC2=O)c1`, the INHIBITION falls from 42.7% to -27.9%.

Compared with `CCC1(CC)C(=O)NC(=O)N=C1Nc1ccc(C)cc1`, `CCC(=O)NCC(=O)NC(C)c1sc(-c2ccccc2F)nc1C` (stereo not given) is lower in INHIBITION: 27.5% for the first, -2.94% for the second.

Going from `O=C(NCC1(c2cccs2)CCCCC1)N1CCOC(CO)C1` (stereo not given) to `O=C1CCC2(CCCN(C(=O)NCc3ccccc3)CC2)N1` (stereo not given), the INHIBITION rises from -39.4% to 8.74%.

Going from `Cn1cc(N2C(=O)CC[C@@H]3[C@H]2CCN3CCc2ccccc2)cn1` to `Cn1cc(C(=O)N2CCCC(C(=O)CCc3ccccc3)C2)cn1` (stereo not given), the INHIBITION falls from 17.4% to 10.7%.

Going from `CN(C)C(=O)NC1COC2(CCN(C(=O)Nc3ccccc3)CC2)C1` (stereo not given) to `COc1ccc(C(=O)N2CCC(Oc3ccccc3)(C(=O)O)CC2)o1`, the INHIBITION rises from 42.1% to 50.1%.

First: Cc1nc2c(cc1C(=O)Nc1ccccc1Cl)c(=O)n(C)c(=O)n2C
Second: Cc1nc(NC(=O)CCN2C(=O)c3ccccc3NC2C(C)C)sc1C (stereo not given)
The INHIBITION of the first is lower: 18.6% for the first, 28.7% for the second.

First: COCCN1CCN(C)C2(CCN(C(=O)c3ccnnc3)CC2)C1=O
Second: CN1CCN(Cc2cccnc2)C(=O)C12CCN(C1CCOC1)CC2 (stereo not given)
The INHIBITION of the first is lower: 39.4% for the first, 40.3% for the second.

Going from `Cc1nc(C(C)Nc2nc3c(s2)c(C)nn3C)n[nH]1` (stereo not given) to `Cc1nn(C)c2nc(NC(C)c3n[nH]c(=O)[nH]3)sc12` (stereo not given), the INHIBITION falls from 52.1% to 28.5%.

Going from `Cc1nn(C)c2nc(NC(C)c3nnn[nH]3)sc12` (stereo not given) to `Cc1nn(C)c2c(N(C)Cc3cccs3)nc(C3CC3)nc12`, the INHIBITION falls from 1.24% to -17.2%.

Going from `O=S(=O)(NCc1ccnc(-n2ccnc2)c1)c1cncc(F)c1` to `O=S(=O)(Cc1cccc(F)c1)Nc1cc(Cl)ccn1`, the INHIBITION rises from 2.93% to 11.9%.

Going from `CCN1CCCC(NC(=O)c2ccc(C)[nH]c2=O)C1` (stereo not given) to `Cc1ccc(C(=O)NC2CCCN(C)C2)c(=O)[nH]1` (stereo not given), the INHIBITION falls from 55.5% to 8.51%.

First: Cc1ccc(C(=O)NC2CCCN(CC(N)=O)C2)c(=O)[nH]1 (stereo not given)
Second: Cc1ccc(C(=O)NC2CCCN(S(C)(=O)=O)C2)c(=O)[nH]1 (stereo not given)
The INHIBITION of the first is lower: 9.63% for the first, 19.7% for the second.

First: CN(C)[C@@H]1CN(Cc2cccnc2)C[C@H]1c1cn(C)c2ccccc12
Second: CC1CN(Cc2ccccn2)CCN1c1ccc2nncn2n1 (stereo not given)
The INHIBITION of the first is lower: 23.69% for the first, 31.9% for the second.

Compared with `c1ccc(OCc2nnc3n2CCN(Cc2ccco2)C3)nc1`, `CN(C)C(=O)COCc1nnc2n1CCN(Cc1ccoc1)C2` is higher in INHIBITION: 24.9% for the first, 45.8% for the second.

Compared with `CCOc1cc(C(=O)N2CCOCC2)cc2occc12`, `CCOc1cc(C(=O)N2CCCC2)cc2occc12` is higher in INHIBITION: 36.6% for the first, 50.7% for the second.

Compared with `CCOC(=O)N1CCN(C(=O)c2cc(OCC)c3ccoc3c2)CC1`, `CCOc1cc(C(=O)N2CCN(CC)CC2)cc2occc12` is lower in INHIBITION: 58.2% for the first, 9.32% for the second.

Compared with `CCOC(=O)C1CCN(C(=O)c2cc(OCC)c3ccoc3c2)CC1`, `CCOc1cc(C(=O)N2CCN(C)CC2)cc2occc12` is higher in INHIBITION: -13.9% for the first, 44.1% for the second.

First: CN1CCCCC1c1ncc2c(n1)CCN(CCCc1ccccc1)C2 (stereo not given)
Second: COc1cccc(C(=O)N2CCCC(C(=O)CCc3ccccc3)C2)c1 (stereo not given)
The INHIBITION of the first is lower: 26.8% for the first, 65% for the second.

First: Cc1cc(C(=O)N2CCC(O)(Cn3c(C)cc4ccncc43)CC2)on1
Second: COc1ccc(C(=O)N2CCC(Oc3cccc(C)c3)(C(=O)O)CC2)o1
The INHIBITION of the first is lower: 9.05% for the first, 40.2% for the second.

First: NC(=O)N1CCC(NCc2cc(C(F)(F)F)ccc2Cl)CC1
Second: O=c1c2cccc(C(F)(F)F)c2ncn1CCN1CCNCC1
The INHIBITION of the first is higher: 17.8% for the first, -100% for the second.

First: CNC(=O)C1(CCCc2ccncc2)CCN1 (stereo not given)
Second: COCC(=O)NCc1cc(=O)n2c(n1)CN(Cc1ccncc1)CCC2
The INHIBITION of the first is lower: -4.82% for the first, 22.2% for the second.

First: COc1ccc(CN2CC(O)CN(C(=O)C3CCC3)CC2=O)cc1 (stereo not given)
Second: COc1cccc(CCC2CCCN(C(=O)C3=NN(C)C(=O)CC3)C2)c1 (stereo not given)
The INHIBITION of the first is higher: 41.1% for the first, 3.47% for the second.

Compared with `COc1cccc(CCC2CCCN(C(=O)c3ccc(OC)o3)C2)c1` (stereo not given), `COc1cccc(CCC2CCCN(C(=O)c3ccc(=O)n(C)n3)C2)c1` (stereo not given) is lower in INHIBITION: 68.3% for the first, 40.5% for the second.

Going from `COc1cccc(CCC2CCCN(C(=O)c3ccccn3)C2)c1` (stereo not given) to `COc1cccc(CCC2CCCN(C(=O)c3cnccn3)C2)c1` (stereo not given), the INHIBITION rises from 43.7% to 81.1%.

Going from `COc1cccc(OCC2CCCN(C(=O)c3cc(C)n[nH]3)C2)c1` (stereo not given) to `COc1cccc(OCC2CCCN(Cc3ncc[nH]3)C2)c1` (stereo not given), the INHIBITION rises from 10.5% to 22.6%.

Going from `N#Cc1cccc(C(=O)N2CCCC(C(=O)CCc3ccccc3)C2)c1` (stereo not given) to `COCCOc1cccc(C(=O)N2CCCCC2c2nccs2)c1` (stereo not given), the INHIBITION falls from -8.66% to -31.5%.

First: COc1cccc(CCC2CCCN(C(=O)c3n[nH]c4c3CCC4)C2)c1 (stereo not given)
Second: COc1ccccc1CC1CCCN(C(=O)c2n[nH]c3c2CCC3)C1 (stereo not given)
The INHIBITION of the first is higher: 81.8% for the first, 19% for the second.

First: COc1cccc(CCC2CCCN(C(C)=O)C2)c1 (stereo not given)
Second: COc1cccc(CCC2CCCN(Cc3ncc[nH]3)C2)c1 (stereo not given)
The INHIBITION of the first is lower: -10.9% for the first, 65.7% for the second.

Going from `Cc1sc(NC(=O)CCC(=O)O)c(C(N)=O)c1-c1ccc(Cl)cc1Cl` to `CC(=O)NCCC(=O)NC(C)c1sc(-c2ccccc2F)nc1C` (stereo not given), the INHIBITION falls from 41.6% to 29.3%.

First: CNc1nccc(-c2cnc3sc(C)c(C)n3c2=O)n1
Second: COCC(=O)NC(C)c1sc(-c2ccccc2F)nc1C (stereo not given)
The INHIBITION of the first is lower: -4.82% for the first, 84.2% for the second.

First: O=C(c1cc[nH]n1)N1CCCC1c1cnccn1 (stereo not given)
Second: O=C(CCOc1ccc(Br)cc1)N1CCN(c2cnccn2)CC1
The INHIBITION of the first is lower: 31.6% for the first, 43.2% for the second.

Compared with `CC(NC(=O)COCC(F)(F)F)c1nnc2n1CCCCC2` (stereo not given), `FC(F)(F)Cn1ccnc1CNCC1CCCN1c1cccnn1` (stereo not given) is higher in INHIBITION: -27.8% for the first, -2.53% for the second.

Compared with `CCN(CC)CCCNC(=O)c1nn(CC)cc1Cl`, `CCC(CO)NC(=O)c1ccc2ccc(N(C)CC3CC3)n2c1` (stereo not given) is lower in INHIBITION: 35.8% for the first, -24.3% for the second.

First: CC1(C)CN(CC(=O)NCc2ccccc2F)C[C@]1(C)O
Second: CNC(=O)CN(C(=O)c1cc(C(C)C)no1)c1cccc(F)c1
The INHIBITION of the first is higher: -2.97% for the first, -10.5% for the second.

Going from `COc1ccc(C(=O)N2CCC(Oc3ccc(C)cc3)(C(=O)O)CC2)o1` to `O=C(O)C1(O)CCN(c2ccnc3c(C(F)(F)F)cccc23)CC1`, the INHIBITION falls from 14.3% to -48.4%.

First: COc1cccc(OCC2CCCN(Cc3ccncc3)C2)c1 (stereo not given)
Second: CC(NCc1ccncc1)c1ccc(N2CCN(C)CC2)c(F)c1 (stereo not given)
The INHIBITION of the first is lower: 1.74% for the first, 15.8% for the second.

Going from `CCNc1cc2c(nn1)CCN(C(=O)c1ccsc1)C2` to `CN1CCN(c2ccc(F)cc2C(N)=O)CC1`, the INHIBITION rises from 37.8% to 58.7%.

Compared with `CCc1nnc(CN2CCc3cnc(C)nc3C2)o1`, `Cc1cnc(CN2CCN(c3ccc4nncn4n3)C(C)C2)cn1` (stereo not given) is higher in INHIBITION: -36.6% for the first, 23.7% for the second.

First: CC(C)NC(=O)N1CCOC2(CCCN(c3ncccc3F)C2)C1 (stereo not given)
Second: Cc1cccc(C(=O)N2CC(C(=O)NCC3CC3)C3(CCOCC3)C2)n1 (stereo not given)
The INHIBITION of the first is lower: 2.58% for the first, 37.1% for the second.

Compared with `CS(=O)(=O)CCNC1CCCN(Cc2noc(C3CC3)n2)C1` (stereo not given), `Cc1cc(CN2CCN(c3ccc4nncn4n3)C(C)C2)no1` (stereo not given) is higher in INHIBITION: 40.4% for the first, 59% for the second.

Going from `O=c1c2cccc(C(F)(F)F)c2ncn1C1CCNC1` (stereo not given) to `O=c1c2cccc(Cl)c2ncn1C1CCNC1` (stereo not given), the INHIBITION rises from 53.6% to 56.3%.

First: Cc1nc[nH]c1-c1c(-c2ccccc2)ncn1C1CCNC1 (stereo not given)
Second: O=C1C(Nc2nccn3cnnc23)CCCN1c1ccccc1Cl (stereo not given)
The INHIBITION of the first is higher: 31.3% for the first, 24.3% for the second.

First: O=c1c2cccc(F)c2ncn1CCN1CCNCC1
Second: OCc1ccc(N2CCN(c3ncccn3)CC2)c(F)c1
The INHIBITION of the first is lower: -74% for the first, 31.3% for the second.

Compared with `Cc1cc(NCc2noc(C(C)C)n2)nc(-c2ccccc2)n1`, `Cc1cc(=O)n2nc(Oc3cccc(I)c3)sc2n1` is higher in INHIBITION: 14.4% for the first, 35.7% for the second.

Compared with `CC(C)CNC(=O)CN(C)S(C)(=O)=O`, `CC(C)N(CC(N)=O)C(=O)c1cc(F)ccc1N1CCN(C)CC1` is lower in INHIBITION: 40.7% for the first, 1.74% for the second.

First: O=C(CCN1CCc2ccccc21)N1C[C@@H](O)[C@H](N2CCCC2)C1
Second: O=C(CCN1CCc2ccccc21)N1C[C@@H](O)[C@H](N2CCOCC2)C1
The INHIBITION of the first is higher: 56.8% for the first, -8.12% for the second.

Compared with `O=C(CCN1CCc2ccccc21)N1CC(C(=O)N2CCOCC2)C1`, `C=C(C)CN(CC)C(=O)c1cc(F)ccc1N1CCN(C)CC1` is lower in INHIBITION: 25.6% for the first, 19.8% for the second.

First: CC1CN(Cc2nccn2C)CCN1c1ccc2nncn2n1 (stereo not given)
Second: Cc1cc(CN2CCN(c3ccc4nncn4n3)C(C)C2)on1 (stereo not given)
The INHIBITION of the first is higher: 57.4% for the first, 26.5% for the second.

Going from `CN1CCN(c2ccc(CO)cc2F)CC1` to `Cc1ccc(F)c(N2CCCC(Nc3nccn4cnnc34)C2=O)c1` (stereo not given), the INHIBITION falls from 68.4% to 52.7%.

First: Cc1cc(F)ccc1N1CCCC(Nc2nccn3cnnc23)C1=O (stereo not given)
Second: COC[C@]1(O)CCN(Cc2cnc(N(C)C)nc2)CC1(C)C
The INHIBITION of the first is higher: 25.4% for the first, -28.9% for the second.
